Measurements published in PubChem BioAssay AID1159580 (chemical genetic matrix, 2015).
“And” between values parts separate entries of the source, which are not always exact repeats. Equal entries are not always repeated. In all, about 5,500 compounds went through this assay and about 2,000 (36%) were called active. About 18% were inconclusive and are not listed. Rule as the data show it: active = normalized growth mostly below about 0.91 (no sharp cut-off); inconclusive = no clear call, values can overlap the other calls; inactive = mostly above about 0.92. The list shows a part of the results.

Assay: chemical genetic growth profiling, strain panel (AID 1159580);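 also: tested at 20 µM; growth read once vehicle control cultures reached saturation at 30 °C; 1 = growth at the plate median or of vehicle wells; lower values mean less growth of the strain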
Settings: S. cerevisiae deletion strains, growth OD

Measured: normalized growth

CC(C)(C)CC(C)(C)c1ccc(OCCOCC[N+](C)(C)Cc2ccccc2)cc1
0.912 (inactive) and 0.258 (active): locus YJL095W, strain BCK1, stronger effect = lower value
0.995 (inactive) and 0.14 (active): locus YHR030C, strain SLT2, stronger effect = lower value
active: locus YAL021C, strain ccr4, stronger effect = lower value 0.0688 | locus YAL026C, strain drs2, stronger effect = lower value 0.0657 | locus YAL030W, strain snc1, stronger effect = lower value 0.0593 | locus YBL061C, strain skt5, stronger effect = lower value 0.0642 | locus YBR009C, strain hhf1, stronger effect = lower value 0.0641 | locus YBR021W, strain FUR4, stronger effect = lower value 0.749 | locus YBR023C, strain chs3, stronger effect = lower value 0.0641 | locus YBR171W, strain sec66, stronger effect = lower value 0.0804 | locus YBR231C, strain swc5, stronger effect = lower value 0.0684 | locus YBR279W, strain paf1, stronger effect = lower value 0.0627 | locus YCL011C, strain gbp2, stronger effect = lower value 0.0631 | locus YCL016C, strain dcc1, stronger effect = lower value 0.0699 | locus YCL069W, strain vba3, stronger effect = lower value 0.0614 | locus YCR088W, strain abp1, stronger effect = lower value 0.0617 | locus YDL005C, strain med2, stronger effect = lower value 0.0736 | locus YDL040C, strain nat1, stronger effect = lower value 0.0719 | locus YDR001C, strain nth1, stronger effect = lower value 0.0593 | locus YDR069C, strain doa4, stronger effect = lower value 0.0664 | locus YDR137W, strain rgp1, stronger effect = lower value 0.0931 | locus YDR159W, strain sac3, stronger effect = lower value 0.1 | locus YDR195W, strain ref2 0.158 | locus YDR297W, strain sur2, stronger effect = lower value 0.0635 | locus YDR334W, strain swr1, stronger effect = lower value 0.0662 | locus YDR335W, strain msn5, stronger effect = lower value 0.0594 | locus YDR392W, strain spt3, stronger effect = lower value 0.0804 | locus YEL003W, strain gim4, stronger effect = lower value 0.0568 | locus YEL037C, strain rad23, stronger effect = lower value 0.0591 | locus YEL061C, strain CIN8 (second series), stronger effect = lower value 0.0651 | locus YER015W, strain faa2, stronger effect = lower value 0.0671 | locus YER016W, strain bim1, stronger effect = lower value 0.0697 | locus YER111C, strain swi4, stronger effect = lower value 0.0727 | locus YER155C, strain BEM2 (second series), stronger effect = lower value 0.0937 | locus YFR010W, strain ubp6, stronger effect = lower value 0.0726 | locus YGL167C, strain pmr1, stronger effect = lower value 0.837 | locus YGL173C, strain kem1, stronger effect = lower value 0.0679 | locus YGL227W, strain vid30, stronger effect = lower value 0.0676 | locus YGL240W, strain doc1, stronger effect = lower value 0.0832 | locus YGL253W, strain hxk2, stronger effect = lower value 0.058 | locus YHR013C, strain ard1, stronger effect = lower value 0.119 | locus YHR027C, strain rpn1, stronger effect = lower value 0.0623 | locus YHR079C, strain IRE1, stronger effect = lower value 0.167 | locus YHR142W, strain chs7, stronger effect = lower value 0.0755 | locus YJL092W, strain hpr5, stronger effect = lower value 0.0645 | locus YJL095W, strain BCK1 (second series), stronger effect = lower value 0.0585 | locus YJL115W, strain asf1, stronger effect = lower value 0.0787 | locus YJL129C, strain trk1, stronger effect = lower value 0.079 | locus YJL154C, strain vps35, stronger effect = lower value 0.0655 | locus YJL164C, strain tpk1, stronger effect = lower value 0.0649 | locus YJL166W, strain qcr8, stronger effect = lower value 0.0654 | locus YJL187C, strain SWE1, stronger effect = lower value 0.0616 | locus YJR066W, strain TOR1, stronger effect = lower value 0.791 | locus YKL160W, strain elf1, stronger effect = lower value 0.0818 | locus YKR001C, strain vps1, stronger effect = lower value 0.686 | locus YKR026C, strain gcn3, stronger effect = lower value 0.0715 | locus YKR091W, strain srl3, stronger effect = lower value 0.0677 | locus YLL001W, strain dnm1, stronger effect = lower value 0.064 | locus YLL026W, stronger effect = lower value 0.059 | locus YLL041C, strain sdh2, stronger effect = lower value 0.0644 | locus YLR027C, strain aat2, stronger effect = lower value 0.0617 | locus YLR113W, strain HOG1, stronger effect = lower value 0.166 | locus YLR221C, strain rsa3, stronger effect = lower value 0.0654 | locus YLR258W, strain gsy2, stronger effect = lower value 0.0637 | locus YLR262C, strain YPT6 (second series), stronger effect = lower value 0.0738 | locus YLR320W, strain mms22, stronger effect = lower value 0.08 | locus YLR342W, strain FKS1, stronger effect = lower value 0.0831 | locus YLR357W, strain rsc2, stronger effect = lower value 0.132 | locus YLR370C, strain arc18, stronger effect = lower value 0.0619 | locus YLR384C, strain iki3, stronger effect = lower value 0.0611 | locus YML120C, strain ndi1, stronger effect = lower value 0.0599 | locus YMR058W, strain fet3, stronger effect = lower value 0.0666 | locus YMR125W, strain sto1, stronger effect = lower value 0.0985 | locus YMR129W, stronger effect = lower value 0.0605 | locus YMR205C, strain PFK2, stronger effect = lower value 0.112 | locus YMR231W, strain pep5, stronger effect = lower value 0.0717 | locus YNL071W, strain lat1, stronger effect = lower value 0.0629 | locus YNL183C, strain NPR1, stronger effect = lower value 0.73 | locus YNL209W, strain ssb2, stronger effect = lower value 0.0644 | locus YNL248C, strain rpa49, stronger effect = lower value 0.0829 | locus YNL322C, strain KRE1 (second series), stronger effect = lower value 0.0768 | locus YNR049C, strain mso1, stronger effect = lower value 0.0601 | locus YOR001W, strain rrp6, stronger effect = lower value 0.0755 | locus YOR070C, strain gyp1, stronger effect = lower value 0.0589 | locus YOR080W, strain dia2, stronger effect = lower value 0.0709 | locus YOR083W, strain WHI5, stronger effect = lower value 0.0783 | locus YOR106W, strain vam3, stronger effect = lower value 0.0737 | locus YOR231W, strain MKK1, stronger effect = lower value 0.451 | locus YOR265W, strain rbl2, stronger effect = lower value 0.0618 | locus YOR270C, strain vph1, stronger effect = lower value 0.103 | locus YOR290C, strain snf2, stronger effect = lower value 0.0712 | locus YPL051W, strain arl3, stronger effect = lower value 0.0738 | locus YPL078C, strain atp4, stronger effect = lower value 0.0749 | locus YPL106C, strain sse1, stronger effect = lower value 0.108 | locus YPL240C, strain hsp82, stronger effect = lower value 0.0673 | locus YPL256C, strain CLN2, stronger effect = lower value 0.347
inactive: locus YAL013W, strain DEP1, stronger effect = lower value 0.983 | locus YBR229C, strain ROT2, stronger effect = lower value 1.02 | locus YCL029C, strain bik1, stronger effect = lower value 0.986 | locus YDL035C, strain GPR1, stronger effect = lower value 1.01 | locus YDL074C, strain BRE1, stronger effect = lower value 0.954 | locus YDL101C, strain DUN1, stronger effect = lower value 0.988 | locus YDL134C, strain PPH21, stronger effect = lower value 0.995 | locus YDL185W, strain tfp1, stronger effect = lower value 1 | locus YDL192W, strain arf1, stronger effect = lower value 0.976 | locus YDR101C, strain arx1, stronger effect = lower value 0.991 | locus YDR150W, strain NUM1, stronger effect = lower value 1 | locus YDR162C, strain NBP2, stronger effect = lower value 0.911 | locus YDR318W, strain mcm21, stronger effect = lower value 0.997 | locus YDR388W, stronger effect = lower value 1 | locus YDR502C, strain sam2, stronger effect = lower value 0.988 | locus YEL061C, strain CIN8, stronger effect = lower value 0.999 | locus YER110C, stronger effect = lower value 0.992 | locus YER155C, strain BEM2, stronger effect = lower value 1.03 | locus YER167W, strain BCK2, stronger effect = lower value 1.02 | locus YGL078C, strain dbp3, stronger effect = lower value 0.988 | locus YGL086W, strain mad1, stronger effect = lower value 0.984 | locus YGL248W, strain PDE1, stronger effect = lower value 0.99 | locus YGR078C, strain PAC10, stronger effect = lower value 0.917 | locus YGR135W, strain pre9, stronger effect = lower value 0.994 | locus YGR252W, strain gcn5, stronger effect = lower value 0.98 | locus YHR079C, strain IRE1 (second series), stronger effect = lower value 0.991 | locus YHR094C, strain hxt1, stronger effect = lower value 0.985 | locus YHR129C, strain ARP1, stronger effect = lower value 0.994 | locus YHR200W, strain rpn10, stronger effect = lower value 0.993 | locus YIL066C, strain RNR3, stronger effect = lower value 0.994 | locus YIL073C, strain SPO22, stronger effect = lower value 0.865 | locus YIL125W, strain kgd1, stronger effect = lower value 0.991 | locus YIR030C, strain dcg1, stronger effect = lower value 0.985 | locus YJL134W, strain LCB3, stronger effect = lower value 1 | locus YJL168C, strain set2, stronger effect = lower value 0.999 | locus YJL187C, strain SWE1 (second series), stronger effect = lower value 0.989 | locus YJR043C, strain POL32, stronger effect = lower value 1.03 | locus YKL009W, strain mrt4, stronger effect = lower value 0.965 | locus YKL068W, stronger effect = lower value 1.01 | locus YKL085W, strain MDH1 (second series), stronger effect = lower value 1 | locus YKL085W, strain MDH1, stronger effect = lower value 1 | locus YLR039C, strain RIC1, stronger effect = lower value 0.781 | locus YLR058C, strain SHM2, stronger effect = lower value 0.996 | locus YLR102C, strain apc9, stronger effect = lower value 0.992 | locus YLR262C, strain YPT6, stronger effect = lower value 0.832 | locus YLR268W, strain sec22, stronger effect = lower value 0.974 | locus YLR330W, strain CHS5, stronger effect = lower value 0.993 | locus YLR342W, strain FKS1 (second series), stronger effect = lower value 0.998 | locus YLR371W, strain rom2, stronger effect = lower value 0.992 | locus YLR418C, strain cdc73, stronger effect = lower value 0.871 | locus YML016C, strain PPZ1, stronger effect = lower value 1.01 | locus YML032C, strain rad52, stronger effect = lower value 0.99 | locus YML124C, strain tub3, stronger effect = lower value 0.989 | locus YMR078C, strain ctf18, stronger effect = lower value 0.986 | locus YMR223W, strain ubp8, stronger effect = lower value 0.989 | locus YMR263W, strain SAP30, stronger effect = lower value 0.991 | locus YMR307W, strain GAS1, stronger effect = lower value 1.06 | locus YNL067W, strain RPL9B, stronger effect = lower value 0.977 | locus YNL233W, strain BNI4, stronger effect = lower value 0.984 | locus YNL250W, strain rad50, stronger effect = lower value 0.989 | locus YNL271C, strain bni1, stronger effect = lower value 0.978 | locus YNL298W, strain CLA4, stronger effect = lower value 1.01 | locus YNL307C, strain MCK1, stronger effect = lower value 0.937 | locus YNR052C, strain pop2, stronger effect = lower value 0.99 | locus YOL006C, strain TOP1, stronger effect = lower value 0.864 | locus YOL012C, strain htz1 1.63 | locus YOL147C, strain pex11, stronger effect = lower value 0.985 | locus YOR061W, strain CKA2, stronger effect = lower value 1.01 | locus YOR069W, strain VPS5, stronger effect = lower value 1.01 | locus YOR136W, strain idh2, stronger effect = lower value 0.986 | locus YOR144C, strain elg1, stronger effect = lower value 0.996 | locus YOR184W, strain ser1, stronger effect = lower value 0.954 | locus YOR316C, strain cot1, stronger effect = lower value 0.992 | locus YPL055C, strain LGE1, stronger effect = lower value 0.98 | locus YPL241C, strain CIN2, stronger effect = lower value 1 | locus YPR119W, strain clb2, stronger effect = lower value 0.984 | locus YPR141C, strain kar3, stronger effect = lower value 0.988 | locus YPR163C, strain tif3, stronger effect = lower value 0.981 | locus YPR167C, strain met16, stronger effect = lower value 1.01 | strain wtn01, stronger effect = lower value 0.997
